According to PubChem BioAssay AID504720 (Sanford-Burnham Center for Chemical Genomics, 2011):
About 1,100 (0.31%) of roughly 350,000 compounds were called active. No stated cut-off is given here; in the data, active means activation above about 50%; inactive means the rest. What follows is part of a selection rich in actives, with near analogues and random picks from the rest.

Each compound was assayed against Endoribonuclease toxin MazF (Escherichia coli (strain K12)) (UniProt P0AE70) (assay: activators of E. coli MazEF toxin-antitoxin RNase, primary screen, biochemical, fluorescence, uHTS (AID 504720)). Conditions: FAM/BHQ RNA-DNA oligo cleavage fluorescence, 5 h, at 20 µM, stronger effect = higher value.
Chain of Endoribonuclease toxin MazF (Escherichia coli (strain K12)) (P0AE70 whole entry, looked up): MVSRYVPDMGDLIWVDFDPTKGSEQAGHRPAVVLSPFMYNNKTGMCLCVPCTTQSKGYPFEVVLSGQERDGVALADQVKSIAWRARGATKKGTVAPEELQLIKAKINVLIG

| Compound | activation |
| --- | --- |
| Cc1cccc(-n2c(O)c(C=Nc3ccccc3N)c(=O)[nH]c2=O)c1 | 10.4% (inactive) |
| COc1ccc(C)cc1N(C)C(=O)c1coc(=O)c2ccccc12 | 4.28% (inactive) |
| CN1C(=O)C(CC(N)=O)N(NC(=O)c2ccc(Cl)cc2)C1=S (centres undefined) | -6.03% (inactive) |
| CN(c1ccccc1)c1ccc([N+](=O)[O-])c2nonc12 | 72.5% (active) |
| C=CCn1c(-c2ccc(Cl)cc2)ccc(C#N)c1=O | 2.85% (inactive) |
| O=C(NCC12CC3CC(C1)CC(CNC(=O)N1CCCC1)(C3)C2)N1CCCC1 | -3.78% (inactive) |
| CCN1C[C@@H]2[C@@H]3C(=O)N(Cc4ccccc4)C(=O)[C@@H]3[C@](Cc3ccccc3)(C(=O)OC)N2C1=NC1CCCCC1 | 37.9% (inactive) |
| O=C1NC(=O)N(c2ccc(F)cc2)C(=O)/C1=C/c1ccc2c(c1)CCCN2Cc1ccccc1 | 50.1% (active) |
| CC(=O)Oc1cc2c(C(=O)NCCN3CCOCC3)c(C)oc2c2ccccc12 | -12.4% (inactive) |
| CC1CC(C)CN(S(=O)(=O)c2cccc(C(=O)N3C(=O)c4cccc(N)c4C3=O)c2)C1 (centres undefined) | 3.79% (inactive) |
| O=C(COc1ccc(S(=O)(=O)N2CCCCC2)cc1)NCc1ccccn1 | 9.35% (inactive) |
| CCCCCCNCCn1cnc2c(N)ncnc21 | 2.79% (inactive) |
| COc1ccc(NC(=O)c2oc3ccc(S(=O)(=O)N4CCOCC4)cc3c2C)cc1 | 8.57% (inactive) |
| Cc1nn2c3cc(N4CCOCC4)ccc3nc2c2ccccc12 | 31.7% (inactive) |
| CC(=O)OC1CCC2(C)C(=CCC3C4CC(=O)N(O)C(=O)C4(C)CCC32)C1 (centres undefined) | 1.13% (inactive) |
| COCCNC(=O)C(c1ccc(O)cc1)N(C(=O)CCC(=O)Nc1nccs1)c1ccc(C)cc1 (centres undefined) | 8.66% (inactive) |
| COc1ccc(N=Cc2c(O)n(C)c(=O)[nH]c2=O)cc1 | -3.16% (inactive) |
| COc1ccc(N2CCN(Cc3ccc(Br)s3)CC2)cc1 | -3.28% (inactive) |
| COC(=O)Cc1csc(/N=C/c2c(O)n(-c3cccc(C(F)(F)F)c3)c(=O)c3ccccc23)n1 | -24.2% (inactive) |
| CC(C)c1nc(SCC(=O)Nc2cccc(C(=O)O)c2)c2c3c(sc2n1)CCCC3 | 3.75% (inactive) |
| Cc1ccccc1OCc1nnc(SCC(=O)N2c3ccccc3Sc3ccc(Cl)cc32)o1 | -5.1% (inactive) |
| O=C(NCCCNC(=O)NC1CCCCC1)NC1CCCCC1 | 6.46% (inactive) |
| Cc1nnc2n1N=C(c1ccc3c(c1)NC(=O)CO3)CS2 | -1.68% (inactive) |
| Cc1ccccc1Nc1c([N+](=O)[O-])ccc2nonc12 | -7.83% (inactive) |

| Compound | activation |
| --- | --- |
| CSCCC1NC2(C(=O)Nc3ccc(Cl)cc32)[C@@H]2C(=O)N(C3CCCC3)C(=O)[C@H]12 (some centres undefined) | 2.84% (inactive) |
| CCC(=O)CC(c1ccc([N+](=O)[O-])cc1)c1c(O)c2ccccc2oc1=O (centres undefined) | 1% (inactive) |
| COc1cccc(/C=N/NC(=O)c2[nH]nc3c2CCc2ccccc2-3)c1O | 160% (active) |
| CN(C)c1ccc(Nc2c3c4c(cccc4n(C)c2=O)C(=O)c2ccccc2-3)cc1 | 178% (active) |
| CCn1c(/C=N/NC(=O)c2ccc(OC)cc2)nc2ccccc21 | -0.18% (inactive) |
| COCCN(CCOC)S(=O)(=O)NC[C@H]1O[C@@H](n2cnc3c(N)ncnc32)[C@H](O)[C@@H]1O | 5.68% (inactive) |
| Cn1cccc1/C=C1\SC(=S)N(NC(=O)c2ccc(Cl)cc2)C1=O | 140% (active) |
| Cc1ccc(Sc2ccncc2S(N)(=O)=O)cc1 | 4.01% (inactive) |
| CCCCCCCC(=O)NC(Nc1ccccc1OC)C(Cl)(Cl)Cl (centres undefined) | -13.4% (inactive) |
| Cn1nc(C(F)(F)F)cc1-c1ccc(/C=C(\C#N)C(=O)c2cccc(C(F)(F)F)c2)s1 | 730% (active) |
| Cc1ccc(CN2C(=O)N/C(=C/c3cc(C)n(-c4ccccn4)c3C)C2=O)cc1 | -15.4% (inactive) |
| O=C(Nc1ccc2oc(-c3ccc4ccccc4c3)nc2c1)c1cccs1 | 57.7% (active) |
| CN1OC[C@@H]2CN[C@H](c3ccc(-c4ccccc4)cc3)C[C@@H]21 | 8.87% (inactive) |
| CCOC(=O)C1CCN(C(=O)c2oc3ccc(S(=O)(=O)N4CCCCCC4)cc3c2C)CC1 | -5.11% (inactive) |
| COc1ccc(N=Nc2c(-c3ccc(OC)cc3)[nH]oc2=O)cc1 | 61.5% (active) |
| COCCCNC(=O)c1c(F)c(F)c(F)c(F)c1F | 5.56% (inactive) |
| O=C(COC(=O)Cn1[nH]c(=O)c2ccccc2c1=O)Nc1ncc(Cl)cc1Cl | -9.39% (inactive) |
| CCn1c(O)c(N=NC(=O)c2cccc(S(=O)(=O)N3CCCCC3)c2)c2ccccc21 | -8.66% (inactive) |
| O=C(NCCSc1ncc(-c2ccccc2)[nH]1)c1ccco1 | 3.87% (inactive) |
| O=C(CSc1ccc(Cl)cc1)NC1CC1 | 8.89% (inactive) |
| O=C(Nc1ccc2oc(-c3ccccc3F)nc2c1)c1ccco1 | 1.3% (inactive) |
| COc1ccc(C(=O)Nc2ccc(C3(C#N)CCCC3)cc2)cc1OC | -19.2% (inactive) |
| O=C(Nc1ncc2c(n1)-c1ccccc1OC2)c1ccc(Cl)cc1 | 3.08% (inactive) |
| O=C(CN1C(=O)NC(Cc2ccccc2)(Cc2ccccc2)C1=O)NCC1CCCCC1 | 2.41% (inactive) |

| Compound | activation |
| --- | --- |
| CC[C@@H]1Cc2cc(O)ccc2C2=C1c1ccc(O)cc1C[C@H]2CC | 84.7% (active) |
| CCOc1ccc(C(C(=O)NCCOC)N(CCOC)C(=O)CCC(=O)Nc2ccccn2)cc1 (centres undefined) | -1.66% (inactive) |
| Cc1ccc(Nc2nc(-c3ccc(O)cc3O)cs2)nc1 | 17.4% (inactive) |
| CC[C@]1(C(=O)OC)[C@H]2C(=O)N(C)C(=O)[C@H]2[C@H]2CN(C)C(=NCc3ccccc3)N21 | 74.5% (active) |
| C[C@@H](Nc1nc(-c2ccccc2)nc2c1oc1ccccc12)C(=O)O | 0.442% (inactive) |
| O=C(CCN1C(=O)/C(=C/c2cccs2)SC1=S)NNC(=O)c1cccc(O)c1 | 96.7% (active) |
| Cc1ccc(CNC(=O)CSc2nnc3c(n2)[nH]c2ccc(F)cc23)cc1 | 18.4% (inactive) |
| O=C(NNC(=S)NCc1ccccc1)c1ccc(OC(F)F)cc1 | -1.92% (inactive) |
| Cc1c(Cl)cccc1NC(=S)N(Cc1ccccc1)Cc1cccnc1 | 13.1% (inactive) |
| CCOC(=O)N1CCN(C(=O)CN(C2CCCCC2)S(C)(=O)=O)CC1 | -5% (inactive) |
| CC(=O)c1sc(NC(=O)c2cccc3ccccc23)nc1C | 63.5% (active) |
| CC(C)Cn1c(CCC(=O)O)ccc1-c1cccs1 | -11.1% (inactive) |
| COc1ccc(N=C2C=CC(=O)O2)cc1 | 6.95% (inactive) |
| COc1ccc(C(C(=O)NC2CCCCC2)N(C(=O)c2snc(C(N)=O)c2N)c2ccccc2OC)cc1 (centres undefined) | 6.68% (inactive) |
| Cc1ccc(C(=O)O)cc1N1C(=O)CCCC1=O | 4.24% (inactive) |
| COc1ccc(Cn2c(O)c(/C=C3/C=CC=N3)c(=O)[nH]c2=O)cc1 | 79.2% (active) |
| Cc1ccn2c(=O)c(NC(=O)c3cccc4ccccc34)c(C)nc2c1 | 4.6% (inactive) |
| COc1cc(C(c2c(O)c3ccccc3oc2=O)c2c(C)n(C)n(-c3ccccc3)c2=O)ccc1O (centres undefined) | 0.237% (inactive) |
| CC(CCc1ccccc1)NCC(O)c1cccc([N+](=O)[O-])c1 (centres undefined) | 11.5% (inactive) |
| COc1cc(Cl)c(C)cc1NC(=O)COC(=O)c1cc(SC)ccc1Cl | -5.68% (inactive) |
| CCO/C=C1\C(=O)N(c2ccc(OCC)cc2)C(=O)c2ccccc21 | 5.56% (inactive) |
| CCC(C(=O)NC1CCCCC1)N(C(=O)c1snc(C(N)=O)c1N)c1ccc(OC)cc1OC (centres undefined) | 8.72% (inactive) |
| O=C1/C(=C/c2coc3ccc(O)cc3c2=O)SC(=S)N1c1ccccc1 | -53.2% (inactive) |
| c1ccc(-c2cn3c(n2)CCc2ccc4cccnc4c2-3)cc1 | 4.41% (inactive) |

| Compound | activation |
| --- | --- |
| CN(C)Cc1c(O)ccc2occ(C(O)c3ccccc3)c12 (centres undefined) | 8.71% (inactive) |
| C/C(CC(=O)NCc1ccc(Cl)cc1)=N\NC(=O)COc1ccc(C)cc1Br | -5.14% (inactive) |
| COc1ccc(NC(=O)c2cc([N+](=O)[O-])ccc2NC(=O)CNC2CCCCC2C)c(OC)c1 (centres undefined) | 5.61% (inactive) |
| Cc1nc(Nc2ccc3c(c2)OCCO3)c2nnn(Cc3ccccc3Cl)c2n1 | -3.74% (inactive) |
| O=c1o[nH]c(-c2ccccc2)c1N=Nc1c(F)cccc1Cl | -10.5% (inactive) |
| CCCCN1C(=O)/C(=C/C=C2/C=Cc3ccccc3N2CC)SC1=S | 18.5% (inactive) |
| CCCCN=C1C([N+](=O)[O-])=CC=C2C1=NC1(CCCCC1)N2O | 8.1% (inactive) |
| CCOCCN(C=O)c1cccc(OC)c1 | 4.02% (inactive) |
| COc1cc(OC)c(C(=S)N2CCCC2)cc1OC | 9.16% (inactive) |
| O=C(COC(=O)CNC(=O)C1CCCCC1)NCc1ccccc1 | 0.98% (inactive) |
| COc1ccc(N(C(=O)c2snc(C(N)=O)c2N)C(C(=O)NC2CCCC2)c2ccc(C)o2)c(OC)c1 (centres undefined) | 146% (active) |
| COc1cccc(OC)c1CN(C)C(=O)c1cnccc1C(F)(F)F | -0.62% (inactive) |
| Cc1nc(NCc2ccccc2)c(C(N)=O)c2c1COC(C)(C)C2 | -2.87% (inactive) |
| C=CCSc1nc(Cc2ccc(Cl)cc2)nc2ccccc12 | -10.7% (inactive) |
| Cc1scc(C(=O)NNC(=S)NCc2ccccc2)c1C | 51.1% (active) |
| CC(=O)c1sc(NC(=O)C2=NN(c3ccccc3)C(=O)CC2)nc1C | 0.238% (inactive) |
| O=C1CN(C(=O)c2cc(F)cc(F)c2)c2ccccc2N1 | 10.5% (inactive) |
| COc1cc(/C=N/NC(=O)c2cccnc2)ccc1OC(=O)c1cccc(Br)c1 | 8.67% (inactive) |
| C=CC[C@H](CC(=O)N(CCO)Cc1ccccc1)C(=O)N[C@@H](COC(=O)[C@@H](CC=C)Cc1ccc(F)cc1)Cc1ccccc1 | -7.46% (inactive) |
| COCCNC(=S)N1CCN(C)CC1 | -2.39% (inactive) |
| Cc1nc([N+](=O)[O-])cn1CC(=O)Nc1ccc(Cl)cc1 | 7.49% (inactive) |
| CCC(C)(C)NC(=O)C(c1ccccn1)N(C(=O)c1csnn1)c1ccccc1 (centres undefined) | 5.61% (inactive) |
